GC-A act = GC-A (human) enzyme activation; activation, % at 10 µM; P16066; HEK293 GC-A cells, cGMP TR-FRET, EC30 ANP; 0% at EC30 ANP, 100% saturating ANP; AID 1671463; 370,000 tested, 0.14% active; in the data active = activation above about 40%
ADAM17 inh = ADAM17 inhibition, QFRET primary screen; recombinant ADAM17, EDANS/DABCYL FRET peptide cleavage; inhibition, % at 6.95 µM; 370,000 tested, 0.83% active;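 active = inhibition above the mean of compounds lying between control limits plus 3 SD, set per campaign, cut at about 8.5% in these data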;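 also: 0% = DMSO-only wells as the low control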
GC-B act = GC-B (human) receptor activation; HEK293-GC-B cells, CNP EC30, cGMP TR-FRET; 0% at EC30 CNP, 100% saturating CNP; activation, % at 10 µM; 370,000 tested, 0.11% active;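 active = activation at 10 µM reaching about 35% in either raw or pattern-adjusted values, limit read from the data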
Target sequence (P20594 whole entry, looked up): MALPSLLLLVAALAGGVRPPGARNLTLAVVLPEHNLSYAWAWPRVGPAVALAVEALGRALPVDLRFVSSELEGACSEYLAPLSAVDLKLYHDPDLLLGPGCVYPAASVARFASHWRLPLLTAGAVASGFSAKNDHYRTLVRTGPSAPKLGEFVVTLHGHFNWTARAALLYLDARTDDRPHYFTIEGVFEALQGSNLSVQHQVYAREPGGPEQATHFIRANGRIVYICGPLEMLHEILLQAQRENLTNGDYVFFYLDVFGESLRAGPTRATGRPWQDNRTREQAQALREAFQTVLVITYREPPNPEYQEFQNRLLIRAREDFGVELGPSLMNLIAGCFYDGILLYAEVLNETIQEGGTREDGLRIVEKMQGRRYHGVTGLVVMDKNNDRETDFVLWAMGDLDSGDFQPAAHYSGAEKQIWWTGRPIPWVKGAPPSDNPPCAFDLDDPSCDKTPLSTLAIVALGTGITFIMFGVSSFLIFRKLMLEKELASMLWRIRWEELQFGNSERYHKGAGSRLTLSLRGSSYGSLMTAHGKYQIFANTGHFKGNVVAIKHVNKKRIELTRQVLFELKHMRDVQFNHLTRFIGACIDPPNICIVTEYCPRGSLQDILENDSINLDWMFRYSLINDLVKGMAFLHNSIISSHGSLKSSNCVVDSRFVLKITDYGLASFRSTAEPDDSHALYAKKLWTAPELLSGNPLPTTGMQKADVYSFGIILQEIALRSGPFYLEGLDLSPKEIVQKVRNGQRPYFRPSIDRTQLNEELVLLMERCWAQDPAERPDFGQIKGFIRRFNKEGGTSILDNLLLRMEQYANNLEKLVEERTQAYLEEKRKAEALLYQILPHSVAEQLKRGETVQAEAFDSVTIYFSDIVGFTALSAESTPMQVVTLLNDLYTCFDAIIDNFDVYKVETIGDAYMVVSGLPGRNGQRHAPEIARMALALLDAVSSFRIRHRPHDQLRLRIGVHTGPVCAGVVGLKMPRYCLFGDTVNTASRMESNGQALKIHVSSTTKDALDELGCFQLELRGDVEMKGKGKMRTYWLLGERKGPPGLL
ADAM10 inh = inhibits human ADAM10 | O14672 | recombinant ADAM10, EDANS/DABCYL FRET peptide cleavage, 3 h | inhibition, % at 7 µM | 370,000 tested, 0.62% active;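 active = inhibition above a per-campaign cutoff equal to the mean of compounds falling between control-based bounds plus 3 SD, cut at about 20% in these data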;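 also: 0% = DMSO wells while the 100% control is not disclosed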
ADAM10 confirm = human ADAM10 inhibition, confirmation | shares compounds with ADAM10 inh | ADAM10 QFRET peptide cleavage, EDANS fluorescence | inhibition, % at 6.95 µM | 2,100 tested, 1% active;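 active = inhibition above about 20% chosen separately for each screening run, limit read from the data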;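 also: 0% = DMSO wells and 100% = marimastat wells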
ADAM17 ctr = counter-screen for ADAM10 exosite inhibitors: inhibitors of human ADAM17. inhibition, % at 6.95 µM. 2,100 tested, 0.5% active. ADAM17 QFRET peptide cleavage, EDANS fluorescence. AID 743214. shares compounds with ADAM10 inh;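 active = mean triplicate inhibition above the solvent-only control wells' mean plus 3 SD, cut at about 12% in these data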;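 also: 0% = DMSO wells and 100% = marimastat wells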
ADAM10 counter = counter-screen for ADAM17 exosite inhibitors: inhibitors of human ADAM10. inhibition, % at 6.95 µM. AID 743256. 2,900 tested, 47% active. shares compounds with ADAM17 inh. recombinant ADAM10, EDANS/DABCYL FRET peptide cleavage, 3 h;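 active = mean inhibition over the triplicate runs exceeds the activity threshold set in the earlier primary screen, cut at about 20% in these data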;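 also: 0% = DMSO wells and 100% = marimastat wells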
ADAM17 confirm = human ADAM17 inhibition, confirmation | inhibition, % at 6.95 µM | shares compounds with ADAM17 inh | recombinant ADAM17, EDANS/DABCYL QFRET peptide cleavage | AID 743257 | 2,900 tested, 65% active;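 active = mean inhibition across replicates above the hit cutoff set in the primary screen, cut at about 8.5% in these data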;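 also: 0% = DMSO wells and 100% = marimastat wells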
Active calls of the source: *. This is a sample that favours compounds with a hit; in the whole collection about 1.3% have one here.

Results for CC(OC(=O)c1ccccn1)C(=O)Nc1ccc2c(c1)OCCO2 (centres undefined) ?
GC-A act: -1.2; ADAM17 inh: -3.0; GC-B act: 1.5; ADAM10 inh: -4.9

How did CC(OC(=O)Cc1n[nH]c(=O)c2ccccc12)C(=O)Nc1ccc(F)cc1Cl (centres undefined) do in these assays?
GC-A act: 0.3; ADAM17 inh: -5.0; GC-B act: -4.3; ADAM10 inh: -6.7

How did CCOc1ccc(NS(=O)(=O)c2cc(NC(=O)c3cccc(C)c3)ccc2Cl)cc1 do in these assays?
GC-A act: -8.0; ADAM17 inh: 13.7*; GC-B act: -4.6; ADAM10 inh: 31.1*; ADAM10 confirm: 7.8; ADAM17 ctr: 3.0; ADAM10 counter: 31.4*; ADAM17 confirm: 18.7*

Results for CCCCn1nc(C(=O)Nc2cc(C(F)(F)F)ccc2N2CCOCC2)ccc1=O ?
GC-A act: 2.5; ADAM17 inh: 5.9; GC-B act: 1.9; ADAM10 inh: 4.4

What do the screens show for `CN(C)S(=O)(=O)c1cccc(NC(=O)COC(=O)c2cn(-c3ccccc3)nc2-c2ccccc2)c1`?
GC-A act: -5.2; ADAM17 inh: 10.7*; GC-B act: -1.8; ADAM10 inh: 29.3*; ADAM10 confirm: 8.2; ADAM17 ctr: 2.9; ADAM10 counter: 31.2*; ADAM17 confirm: 19.0*

How did Cc1cccc2c1N(C)C(=O)C2=O do in these assays?
GC-A act: -0.3; ADAM17 inh: -3.7; GC-B act: 1.7; ADAM10 inh: -9.8

What do the screens show for `O=C(Nc1ccc(Cl)cc1Cl)O[C@@H]1CC[C@@]23CCCN2C(=O)CCC[C@H]3C1`?
GC-A act: -2.5; ADAM17 inh: -3.1; GC-B act: 0.9; ADAM10 inh: -0.2

Results for C=CCC[C@H](Cc1ccc(F)cc1)C(=O)OC[C@@H](C)NC(=O)[C@H](CC=C)CC(=O)N(CCO)Cc1ccccc1 ?
GC-A act: -9.5; ADAM17 inh: 2.3; GC-B act: -1.3; ADAM10 inh: 9.0

How did Cc1ccccc1-c1cc(-c2ccccc2O)n[nH]1 do in these assays?
GC-A act: 3.2; ADAM17 inh: 10.6*; GC-B act: -13.8; ADAM10 inh: 24.2*; ADAM10 confirm: 2.6; ADAM17 ctr: 1.4; ADAM10 counter: 13.7; ADAM17 confirm: 10.0*

What do the screens show for `COc1ccc(NC(=S)NC(NC(=O)c2ccc(Cl)cc2Cl)C(Cl)(Cl)Cl)c([N+](=O)[O-])c1` (centres undefined)?
GC-A act: -5.6; ADAM17 inh: 8.8*; GC-B act: -0.4; ADAM10 inh: 21.9*; ADAM10 confirm: 10.1; ADAM17 ctr: 2.0; ADAM10 counter: 31.1*; ADAM17 confirm: 17.3*

How did O=c1cc(NS(=O)(=O)c2ccccc2)nc(SCc2ccc(Cl)cc2)[nH]1 do in these assays?
GC-A act: -3.5; ADAM17 inh: 10.5*; GC-B act: 0.6; ADAM10 inh: 20.0*; ADAM10 confirm: 9.9; ADAM17 ctr: 3.4; ADAM10 counter: 24.8*; ADAM17 confirm: 13.7*

How did Cc1ccc(N(CC(=O)O)S(=O)(=O)c2cccc3nonc23)cc1 do in these assays?
GC-A act: -4.7; ADAM17 inh: -5.1; GC-B act: -0.3; ADAM10 inh: -3.7

What do the screens show for `Cc1ccc(C(=O)Nc2ccc(C)c(S(=O)(=O)Nc3ccccc3Cl)c2)s1`?
GC-A act: -2.7; ADAM17 inh: 8.2; GC-B act: 1.3; ADAM10 inh: 15.9

Results for Cc1ccc(NC(=O)c2cc3c(s2)CCCC3)cc1S(=O)(=O)Nc1ccccc1Cl ?
GC-A act: -4.5; ADAM17 inh: 15.9*; GC-B act: 0.3; ADAM10 inh: 24.5*; ADAM10 confirm: 52.0*; ADAM17 ctr: 14.6*; ADAM10 counter: 22.4*; ADAM17 confirm: 15.4*

Results for O=C1/C(=C/c2cccs2)SC(=S)N1CCCC(=O)N(CCO)c1ccccc1 ?
GC-A act: -18.8; ADAM17 inh: 1.1; GC-B act: -5.2; ADAM10 inh: 23.7*; ADAM10 confirm: -0.5; ADAM17 ctr: 0.5

How did COC(=O)C(NC(=O)C(NC(=O)C1CCC(C)CC1)C(C)C)C(C)C (centres undefined) do in these assays?
GC-A act: 1.1; ADAM17 inh: -3.4; GC-B act: -0.1; ADAM10 inh: -2.8

How did Cc1ccc(-c2cc(-c3ccc(C)cc3O)[nH]n2)cc1 do in these assays?
GC-A act: 7.5; ADAM17 inh: 12.0*; GC-B act: -9.6; ADAM10 inh: 33.3*; ADAM10 confirm: 9.4; ADAM17 ctr: 2.9; ADAM10 counter: 25.1*; ADAM17 confirm: 14.1*

What do the screens show for `O=C(CCN1CCC(c2ccccc2)C1)c1ccc2c(c1)OCCO2` (centres undefined)?
GC-A act: 15.8; ADAM17 inh: -6.6; GC-B act: 2.5; ADAM10 inh: -7.3

What do the screens show for `CCCCNC(=S)N(C)/N=C/c1ccc(OCC(=O)Nc2c(C)cc(C)cc2C)c(OC)c1`?
GC-A act: 6.0; ADAM17 inh: 0.4; GC-B act: 14.6; ADAM10 inh: 6.8

Results for O=C(c1ccc(COc2ccc(Cl)cc2)o1)N1N=C(C(F)F)CC1(O)C(F)F (centres undefined) ?
GC-A act: 10.4; ADAM17 inh: 13.2*; GC-B act: 2.8; ADAM10 inh: 34.5*; ADAM10 confirm: 2.3; ADAM17 ctr: 1.4; ADAM10 counter: 12.6; ADAM17 confirm: 7.6

What do the screens show for `CC(C)(C)NC(=O)C(c1ccc(-c2ccccc2)cc1)N(C[C@H]1CC[C@@H]([C@@H]2CC[C@H](CO)O2)O1)C(=O)c1ccc2ccccc2c1` (some centres undefined)?
GC-A act: -0.3; ADAM17 inh: 10.3*; GC-B act: 2.2; ADAM10 inh: 21.2*; ADAM10 confirm: 3.2; ADAM17 ctr: 0.7; ADAM10 counter: 16.0; ADAM17 confirm: 10.1*

Results for CNC(=O)c1[nH]cnc1C(=O)N[C@@H](Cc1ccccc1)C(=O)OCc1ccccc1 ?
GC-A act: -11.1; ADAM17 inh: 1.2; GC-B act: -9.4; ADAM10 inh: 9.8

What do the screens show for `CCOC(=O)c1c(-c2ccccc2)csc1NC(=O)CSc1nnnn1C`?
GC-A act: 6.1; ADAM17 inh: 0.9; GC-B act: 8.7; ADAM10 inh: 4.0

Screening data (PubChem BioAssay)
